Experimental data: PubChem BioAssay (NCI)
The panel holds about 83,000 compounds, 20% with a hit somewhere; the sample as a whole holds those more often.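 The test compound was applied at a single concentration to cells in 96-well plates for 48 hours, and percent growth was recorded.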 Activity calls are given as the source filed them. Rule for the calls: active = growth percent below 10; inactive = the rest.

Legend:
Assay in all cases: NCI-60 one-dose screen, 48 h (100 = growth as untreated, 0 = no growth, -100 = all killed)
Conditions in all cases: 10 µM unless noted
NCI-H23 lung = tested on: NCI-H23 lung
NCI-H226 lung = tested on: NCI-H226 lung
NCI-H322M lung = tested on: NCI-H322M lung
HOP-62 NSCLC = tested on: HOP-62 NSCLC
NCI-H460 lung = tested on: NCI-H460 lung
HOP-92 NSCLC = tested on: HOP-92 NSCLC
NCI-H522 lung = tested on: NCI-H522 lung
A549/ATCC NSCLC = tested on: A549/ATCC NSCLC
786-0 renal = tested on: 786-0 renal
COLO 205 colon = tested on: COLO 205 colon
DU-145 prostate = tested on: DU-145 prostate
K-562 leukemia = tested on: K-562 leukemia
MALME-3M melanoma = tested on: MALME-3M melanoma
MDA-MB-231 breast = tested on: MDA-MB-231 breast
RXF 393 renal = tested on: RXF 393 renal
SF-268 CNS = tested on: SF-268 CNS
SF-295 CNS = tested on: SF-295 CNS
SF-539 CNS = tested on: SF-539 CNS
UACC-257 melanoma = tested on: UACC-257 melanoma
M14 melanoma = tested on: M14 melanoma

Measured: growth

O=C1/C(=C/c2ccccc2Br)COc2ccc(O)c(O)c21
active: HOP-62 NSCLC -5.9% | NCI-H522 lung -45.2% | 786-0 renal -41.6% | K-562 leukemia 9.73% | MALME-3M melanoma -8.51% | MDA-MB-231 breast 0.858% | SF-539 CNS -25.7%
inactive: NCI-H23 lung 46.5% | NCI-H226 lung 86.3% | NCI-H322M lung 33.3% | NCI-H460 lung 14.3% | HOP-92 NSCLC 36.9% | A549/ATCC NSCLC 35.1% | COLO 205 colon 82.2% | DU-145 prostate 13% | RXF 393 renal 10.1% | SF-268 CNS 10.9% | SF-295 CNS 62.9% | UACC-257 melanoma 19.7% | M14 melanoma 31.5%

CC(=O)N1N=C(c2ccc(Nc3nc(Nc4ccc(Cl)cc4)nc(Nc4ccc(Cl)cc4)n3)cc2)CC1c1ccco1 (configuration not stated)
inactive: NCI-H23 lung 85.4% | NCI-H226 lung 100% | NCI-H322M lung 103% | HOP-62 NSCLC 91.9% | NCI-H460 lung 96.9% | HOP-92 NSCLC 99.9% | NCI-H522 lung 68.4% | A549/ATCC NSCLC 72.1% | 786-0 renal 86.7% | COLO 205 colon 109% | DU-145 prostate 107% | K-562 leukemia 79.5% | MALME-3M melanoma 97.9% | MDA-MB-231 breast 92.7% | RXF 393 renal 71.1% | SF-268 CNS 103% | SF-295 CNS 92.8% | SF-539 CNS 96% | UACC-257 melanoma 96.4% | M14 melanoma 90.5%

O=C(CSc1nnc2n1S(=O)(=O)c1ccccc1N2c1ccccc1)Nc1nc2ccc(F)cc2s1
inactive: NCI-H23 lung 80.3% | NCI-H226 lung 93.2% | NCI-H322M lung 113% | HOP-62 NSCLC 82.3% | NCI-H460 lung 106% | HOP-92 NSCLC 88% | NCI-H522 lung 87.2% | A549/ATCC NSCLC 93.3% | 786-0 renal 96.2% | COLO 205 colon 106% | DU-145 prostate 114% | K-562 leukemia 98.5% | MALME-3M melanoma 87.4% | MDA-MB-231 breast 98.9% | RXF 393 renal 87.1% | SF-268 CNS 97.2% | SF-295 CNS 91.5% | SF-539 CNS 102% | UACC-257 melanoma 111% | M14 melanoma 96.5%

OCc1cccc(-c2ccc3ncc(-c4nc(NC5CC5)ncc4F)n3c2)c1
active: NCI-H23 lung -16.3% | NCI-H226 lung 2.19% | NCI-H322M lung -6.44% | HOP-62 NSCLC 2.21% | NCI-H460 lung -4.33% | HOP-92 NSCLC -13.9% | NCI-H522 lung -13.9% | A549/ATCC NSCLC -8.48% | 786-0 renal 6.46% | COLO 205 colon -39.7% | DU-145 prostate 2.04% | K-562 leukemia 4.91% | MALME-3M melanoma -69% | MDA-MB-231 breast -15.6% | RXF 393 renal -44.3% | SF-268 CNS -24.5% | SF-295 CNS 4.24% | SF-539 CNS -61.2% | UACC-257 melanoma -29.9% | M14 melanoma -39.4%

COc1ccc(-c2ccc3cnc4sc(-c5ccc(OC)cc5)nc4c3n2)cc1
inactive: NCI-H23 lung 91% | NCI-H226 lung 85.7% | NCI-H322M lung 86.7% | HOP-62 NSCLC 97.8% | NCI-H460 lung 102% | HOP-92 NSCLC 100% | NCI-H522 lung 87.4% | A549/ATCC NSCLC 93.1% | 786-0 renal 106% | COLO 205 colon 104% | DU-145 prostate 107% | K-562 leukemia 96.6% | MALME-3M melanoma 111% | MDA-MB-231 breast 89.6% | RXF 393 renal 107% | SF-268 CNS 95.4% | SF-295 CNS 100% | SF-539 CNS 91.5% | UACC-257 melanoma 106% | M14 melanoma 115%

O=C(CCCCC1CCSS1)Nc1ncnc2n[nH]c(-c3ccc(Oc4ccccc4)cc3)c12 (configuration not stated)
inactive: NCI-H23 lung 59.2% | NCI-H226 lung 94.2% | NCI-H322M lung 79.5% | HOP-62 NSCLC 65.6% | HOP-92 NSCLC 97.9% | NCI-H522 lung 70.3% | A549/ATCC NSCLC 37% | 786-0 renal 117% | COLO 205 colon 88.9% | DU-145 prostate 65.6% | MALME-3M melanoma 109% | MDA-MB-231 breast 68.3% | RXF 393 renal 113% | SF-268 CNS 72.4% | SF-295 CNS 102% | SF-539 CNS 106% | UACC-257 melanoma 95.2%
active: NCI-H460 lung 2.83% | K-562 leukemia 9.6% | M14 melanoma -62.8%

CCOC(=O)c1nc(Nc2ccc(NC(=O)Nc3ccc(F)cc3)cc2)c2ccccc2n1
inactive: NCI-H23 lung 92.3% | NCI-H226 lung 90.4% | NCI-H322M lung 97% | HOP-62 NSCLC 97.6% | NCI-H460 lung 99.1% | HOP-92 NSCLC 106% | NCI-H522 lung 98.5% | A549/ATCC NSCLC 102% | 786-0 renal 106% | COLO 205 colon 108% | DU-145 prostate 108% | K-562 leukemia 102% | MALME-3M melanoma 92.6% | MDA-MB-231 breast 95.9% | RXF 393 renal 93.2% | SF-268 CNS 98.3% | SF-295 CNS 99.8% | SF-539 CNS 99.9% | UACC-257 melanoma 103% | M14 melanoma 97%

CS(=O)(=O)C1=CN(CCO)C(=O)N2CCCN=C12
inactive: NCI-H23 lung 95.7% | NCI-H226 lung 96.6% | NCI-H322M lung 93.1% | HOP-62 NSCLC 92.4% | NCI-H460 lung 102% | HOP-92 NSCLC 101% | NCI-H522 lung 94.8% | A549/ATCC NSCLC 98.7% | 786-0 renal 99.5% | COLO 205 colon 97.8% | DU-145 prostate 105% | K-562 leukemia 118% | MALME-3M melanoma 96.2% | MDA-MB-231 breast 98.6% | RXF 393 renal 106% | SF-268 CNS 97.2% | SF-295 CNS 105% | SF-539 CNS 102% | UACC-257 melanoma 105% | M14 melanoma 98.9%

Cc1ccc(-c2nc(/C=C3/C(=O)Nc4ccccc43)c3ccccn23)cc1
active: DU-145 prostate -16.3%
inactive: NCI-H23 lung 72.6% | NCI-H226 lung 88.7% | NCI-H322M lung 88% | HOP-62 NSCLC 91.8% | NCI-H460 lung 40.7% | HOP-92 NSCLC 105% | NCI-H522 lung 57.7% | A549/ATCC NSCLC 75.1% | 786-0 renal 104% | COLO 205 colon 92.2% | K-562 leukemia 81.5% | MALME-3M melanoma 116% | MDA-MB-231 breast 85.2% | RXF 393 renal 38.2% | SF-268 CNS 88% | SF-295 CNS 91.9% | SF-539 CNS 94.8% | UACC-257 melanoma 102% | M14 melanoma 92.3%

O=C(CSc1nc(-c2ccccc2)[nH]c1S(=O)(=O)c1ccccc1)NC1CC1
active: COLO 205 colon -30.9% | RXF 393 renal 4.36%
inactive: NCI-H23 lung 56.6% | NCI-H226 lung 85.8% | NCI-H322M lung 105% | HOP-62 NSCLC 21.2% | NCI-H460 lung 102% | HOP-92 NSCLC 89.6% | NCI-H522 lung 76.2% | 786-0 renal 94.5% | DU-145 prostate 112% | K-562 leukemia 87.4% | MALME-3M melanoma 103% | MDA-MB-231 breast 90.1% | SF-268 CNS 102% | SF-295 CNS 36.3% | SF-539 CNS 103% | UACC-257 melanoma 87.4% | M14 melanoma 96.4%

CC(C)n1cnc2c(=S)nc[nH]c21
inactive: NCI-H23 lung 114% | NCI-H226 lung 107% | NCI-H322M lung 112% | HOP-62 NSCLC 108% | NCI-H460 lung 111% | HOP-92 NSCLC 103% | NCI-H522 lung 105% | A549/ATCC NSCLC 126% | 786-0 renal 113% | COLO 205 colon 114% | DU-145 prostate 111% | K-562 leukemia 69.9% | MALME-3M melanoma 156% | MDA-MB-231 breast 118% | RXF 393 renal 121% | SF-268 CNS 101% | SF-295 CNS 90.1% | SF-539 CNS 99.6% | UACC-257 melanoma 120% | M14 melanoma 109%

CC1(C)CC2=C3C=C[C@@H]4[C@@]5(C)CCC(=O)C(C)(C)[C@@H]5CC[C@@]4(C)[C@]3(C)CC[C@@]2(C(=O)O)CC1=O
inactive: NCI-H23 lung 71.6% | NCI-H226 lung 53% | NCI-H322M lung 59.7% | HOP-62 NSCLC 76% | NCI-H460 lung 76.7% | HOP-92 NSCLC 25.8% | NCI-H522 lung 65.1% | 786-0 renal 31.7% | COLO 205 colon 68.6% | DU-145 prostate 97.2% | K-562 leukemia 92.1% | MALME-3M melanoma 39.1% | MDA-MB-231 breast 75.3% | RXF 393 renal 54.8% | SF-268 CNS 53.3% | SF-295 CNS 75.3% | SF-539 CNS 65.7% | UACC-257 melanoma 43.2% | M14 melanoma 46.8%

C=CCn1c(SCC(=O)Nc2ccc(C(=O)/C=C/c3cc4cc(OC)ccc4nc3Cl)cc2)nnc1-c1ccc(Br)cc1
inactive: NCI-H23 lung 78% | NCI-H226 lung 89.4% | NCI-H322M lung 81.9% | HOP-62 NSCLC 99.3% | NCI-H460 lung 88.4% | HOP-92 NSCLC 70.1% | NCI-H522 lung 52.9% | 786-0 renal 80.9% | COLO 205 colon 112% | DU-145 prostate 86.1% | K-562 leukemia 46.3% | MALME-3M melanoma 92.5% | MDA-MB-231 breast 80.5% | RXF 393 renal 83.2% | SF-268 CNS 76% | SF-295 CNS 92.1% | SF-539 CNS 89.5% | UACC-257 melanoma 79.8% | M14 melanoma 90.1%

C=C1C(=O)O[C@H]2[C@H]1CC/C(COC(=O)NCc1ccc(Cn3c(=O)sn(CCI)c3=O)cc1)=C\CC[C@@]1(C)O[C@@H]21
active: HOP-92 NSCLC -19% | NCI-H522 lung -92.8% | COLO 205 colon -24.1% | K-562 leukemia 0.268% | MALME-3M melanoma -49.9% | RXF 393 renal 0.0448%
inactive: NCI-H23 lung 88.5% | NCI-H226 lung 85.7% | NCI-H322M lung 96.4% | HOP-62 NSCLC 114% | NCI-H460 lung 98.1% | A549/ATCC NSCLC 108% | 786-0 renal 59.6% | DU-145 prostate 17.2% | MDA-MB-231 breast 61% | SF-268 CNS 71.7% | SF-295 CNS 106% | SF-539 CNS 78.8% | UACC-257 melanoma 45.9% | M14 melanoma 15.7%

Cc1ccc(C2=Nc3c(N)ncnc3NC(c3ccc4c(c3)OCO4)C2)cc1 (configuration not stated)
inactive: NCI-H23 lung 74.3% | NCI-H226 lung 85.1% | NCI-H322M lung 102% | HOP-62 NSCLC 64.5% | NCI-H460 lung 42.4% | NCI-H522 lung 47.2% | A549/ATCC NSCLC 56.4% | 786-0 renal 80.8% | COLO 205 colon 37.3% | DU-145 prostate 98% | K-562 leukemia 14.8% | MALME-3M melanoma 51.8% | MDA-MB-231 breast 61.3% | RXF 393 renal 59.4% | SF-268 CNS 72.9% | SF-295 CNS 40.8% | SF-539 CNS 67.7% | UACC-257 melanoma 96.2% | M14 melanoma 39%
active: HOP-92 NSCLC 8.52%
